34 compounds from PubChem BioAssay (NCATS) can be followed below.

Structures are written as SMILES. Records with an inconclusive call do not appear. Calls of active or inactive are those of the source. Calls come from the whole dose curve; as a rule, active = well fitted cell-killing curve with a large enough effect; inconclusive = small, poorly fitted or top-dose-only effect, or effect the other way; inactive = flat fitted curve, though single readings scatter.

The test system of one assay is Hek293T. The experiment in a line: Primary qHTS to identify gynecologic anti-cancer compounds using libraries of approved drugs and bioactive compounds (AID 1345084). Note: nearly all actives have a fitted effect of over 55% in size. The following applies: Gynecologic cancer cell panel viability, ATPlite luminescence, 48 h, control line for the selectivity index; series mostly up to 57.5 µM. The essentials: (§1)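 Cell viability after 48 h drug treatment, ATPlite luminescence readout; five doses.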
For the compound `COc1cccc([C@@]2(O)CCCC[C@@H]2CN(C)C)c1`, the result was inactive.
On to `C#C[C@]1(O)CC[C@H]2[C@@H]3CCC4=CC(=O)CC[C@]4(C)[C@H]3CC[C@@]21C`, for which the compound was classed as inactive.
In the case of `COP(=S)(OC)Oc1ccc(S(=O)(=O)N(C)C)cc1`, the compound was classed as inactive.
Still for that read-out and setting: for `C[N+]1(CCF)[C@@H]2CC[C@H]1CC(OC(=O)C(O)(c1ccccc1)c1ccccc1)C2` (stereo partly drawn) the value was “inactive”; for `Nc1ccccc1`, “inactive”.
On the same count and under the same terms, for `CN1C(=O)NC(=O)C(C)(C2=CCCCC2)C1=O` (stereo not drawn) the value was “inactive”; for `CCC1(CC)C(=O)C=CNC1=O`, “inactive”.
For `O=c1oc2ccccc2c(O)c1Cc1c(O)c2ccccc2oc1=O`, the compound was called inactive.
In the case of `COC(=O)[C@@H](N)CCCN/C(N)=N/[N+](=O)[O-]`, the result was inactive.
Same read-out and setting: in the case of `Cc1ncsc1CCCl` it was “inactive”.
`COC(=O)C(Cl)C(=O)OC`: the outcome was inactive.
Regarding `CN(C)CCc1c[nH]c2cccc(OP(=O)(O)O)c12`, the call was inactive.
Consider `O=[N+]([O-])O[C@H]1CO[C@H]2[C@@H]1OC[C@H]2O[N+](=O)[O-]`, for which the compound was called inactive.
On to `CC(C)NC(C)C`, for which the call was inactive.
In the case of `O=C1OC(c2ccc(O)c(S(=O)(=O)O)c2)(c2ccc(O)c(S(=O)(=O)O)c2)c2c(Br)c(Br)c(Br)c(Br)c21`, the call was inactive.
In the case of `CCC1(c2ccccc2)C(=O)N(COC)C(=O)N(COC)C1=O`, the compound was called inactive.
On the same count and under the same terms, in the case of `CCOC(=O)CC(SP(=S)(OC)OC)C(=O)OCC` (stereo not drawn) it was “inactive”; in that of `CC(=O)OCC1=C(C(=O)O)N2C(=O)[C@@H](N)[C@H]2SC1`, “inactive”; in that of `CC1(C)C(C=C(Cl)Cl)C1C(=O)OC(C#N)c1cccc(Oc2ccccc2)c1` (stereo not drawn), “inactive”.
As to `O=C(N/N=C/c1ccc([N+](=O)[O-])o1)c1cc([N+](=O)[O-])cc([N+](=O)[O-])c1O`, the compound was classed as inactive.
Still for that read-out and setting: in the case of `CC(=O)NC1CCSC1=O` (stereo not drawn) it was “inactive”; in that of `CCCCCCC(=O)CCCCCC/C=C/C[C@@H](O)[C@H](O)[C@@](N)(CO)C(=O)O`, “inactive”; in that of `CC(C)c1cccc(C(C)C)c1O`, “inactive”.
On to `COP(=S)(OC)Oc1cc(Cl)c(Cl)cc1Cl`, for which the outcome was inactive.
Still for that read-out and setting: in the case of `O=c1[nH]oc2c1CCNC2` it was “inactive”.
The same measure, in the same setting: in the case of `NCCc1ccc(O)cc1` it was “inactive”; in that of `O=C1c2ccccc2C(=O)C1C(=O)C(c1ccccc1)c1ccccc1`, “inactive”.
On the same count and under the same terms, for `NC1=NC(=O)C(c2ccccc2)O1` (stereo not drawn) the value was “inactive”.
As for `C[C@@H](N)[C@@H](O)c1ccccc1`, the compound was called inactive.
As to `c1ccc2c(c1)sc1ccccc12`, the result was inactive.
Consider `CN1CC[C@]23c4c5ccc(O)c4O[C@H]2[C@@H](O)CC[C@H]3[C@H]1C5`, for which the result was inactive.
On the same count and under the same terms, for `c1ccc(CN2CCNCC2)cc1` the value was “inactive”.
`CCC(C)(C)c1ccc(O)cc1`: the compound was classed as inactive.
Same read-out and setting: for `CNC(C)(C)Cc1ccccc1` the value was “inactive”.

The subject of another assay is JEG-3. Described as above. The following applies: Gynecologic cancer cell panel viability, ATPlite luminescence, 48 h; series mostly up to 57.5 µM. The essentials:
as §1
A general note: Cellular ATP, detected with luciferase, serves as a proxy for viable cell number.
As to `COc1cccc([C@@]2(O)CCCC[C@@H]2CN(C)C)c1`, the result was inactive.
On the same count and under the same terms, in the case of `C#C[C@]1(O)CC[C@H]2[C@@H]3CCC4=CC(=O)CC[C@]4(C)[C@H]3CC[C@@]21C` it was “inactive”; in that of `COP(=S)(OC)Oc1ccc(S(=O)(=O)N(C)C)cc1`, “inactive”; in that of `C[N+]1(CCF)[C@@H]2CC[C@H]1CC(OC(=O)C(O)(c1ccccc1)c1ccccc1)C2` (stereo partly drawn), “inactive”.
Take `Nc1ccccc1`: the outcome was inactive.
Consider `CN1C(=O)NC(=O)C(C)(C2=CCCCC2)C1=O` (stereo not drawn), for which the call was inactive.
Same read-out and setting: for `CCC1(CC)C(=O)C=CNC1=O` the value was “inactive”.
On the same count and under the same terms, in the case of `O=c1oc2ccccc2c(O)c1Cc1c(O)c2ccccc2oc1=O` it was “inactive”; in that of `COC(=O)[C@@H](N)CCCN/C(N)=N/[N+](=O)[O-]`, “inactive”; in that of `Cc1ncsc1CCCl`, “inactive”.
On the same count and under the same terms, for `COC(=O)C(Cl)C(=O)OC` the value was “inactive”; for `CN(C)CCc1c[nH]c2cccc(OP(=O)(O)O)c12`, “inactive”.
With `O=[N+]([O-])O[C@H]1CO[C@H]2[C@@H]1OC[C@H]2O[N+](=O)[O-]`, the compound was called inactive.
Still for that read-out and setting: in the case of `CC(C)NC(C)C` it was “inactive”; in that of `O=C1OC(c2ccc(O)c(S(=O)(=O)O)c2)(c2ccc(O)c(S(=O)(=O)O)c2)c2c(Br)c(Br)c(Br)c(Br)c21`, “inactive”.
The same measure, in the same setting: in the case of `CCC1(c2ccccc2)C(=O)N(COC)C(=O)N(COC)C1=O` it was “inactive”; in that of `CCOC(=O)CC(SP(=S)(OC)OC)C(=O)OCC` (stereo not drawn), “inactive”; in that of `CC(=O)OCC1=C(C(=O)O)N2C(=O)[C@@H](N)[C@H]2SC1`, “inactive”.
On the same count and under the same terms, in the case of `CC1(C)C(C=C(Cl)Cl)C1C(=O)OC(C#N)c1cccc(Oc2ccccc2)c1` (stereo not drawn) it was “inactive”.
`O=C(N/N=C/c1ccc([N+](=O)[O-])o1)c1cc([N+](=O)[O-])cc([N+](=O)[O-])c1O`: the result was inactive.
On the same count and under the same terms, for `CC(=O)NC1CCSC1=O` (stereo not drawn) the value was “inactive”; for `CCCCCCC(=O)CCCCCC/C=C/C[C@@H](O)[C@H](O)[C@@](N)(CO)C(=O)O`, “inactive”.
For `CC(C)c1cccc(C(C)C)c1O`, the result was inactive.
With `COP(=S)(OC)Oc1cc(Cl)c(Cl)cc1Cl`, the call was inactive.
Same read-out and setting: in the case of `O=c1[nH]oc2c1CCNC2` it was “inactive”; in that of `NCCc1ccc(O)cc1`, “inactive”; in that of `O=C1c2ccccc2C(=O)C1C(=O)C(c1ccccc1)c1ccccc1`, “inactive”.
For `NC1=NC(=O)C(c2ccccc2)O1` (stereo not drawn), the compound was classed as inactive.
On the same count and under the same terms, in the case of `C[C@@H](N)[C@@H](O)c1ccccc1` it was “inactive”.
Still for that read-out and setting: for `c1ccc2c(c1)sc1ccccc12` the value was “inactive”; for `CN1CC[C@]23c4c5ccc(O)c4O[C@H]2[C@@H](O)CC[C@H]3[C@H]1C5`, “inactive”.
Same read-out and setting: in the case of `c1ccc(CN2CCNCC2)cc1` it was “inactive”; in that of `CCC(C)(C)c1ccc(O)cc1`, “inactive”; in that of `CNC(C)(C)Cc1ccccc1`, “inactive”.
